In assay [1] the target is Tyrosine-protein kinase Fer (Homo sapiens) (UniProt P16591). Particulars: at 1 µM.
Assay [2] has as its target Tyrosine-protein kinase Fes/Fps (Homo sapiens) (UniProt P07332). Particulars: at 0.1 µM.
The target is the same in assay [3]. Particulars: at 1 µM.
The target of assay [4] is Fibroblast growth factor receptor 1 (Homo sapiens) (UniProt P11362). The following applies: at 0.1 µM.
Assay [5] shares this target. Particulars: at 1 µM.
Assay [6] addresses Fibroblast growth factor receptor 2 (Homo sapiens) (UniProt P21802). The following applies: at 0.1 µM.
For assay [7] the target is unchanged. Particulars: at 1 µM.
Assay [8] deals with Fibroblast growth factor receptor 3 (Homo sapiens) (UniProt P22607). Particulars: at 0.1 µM.
Sequence of Fibroblast growth factor receptor 3 (Homo sapiens) (P22607 23-806 limits assumed): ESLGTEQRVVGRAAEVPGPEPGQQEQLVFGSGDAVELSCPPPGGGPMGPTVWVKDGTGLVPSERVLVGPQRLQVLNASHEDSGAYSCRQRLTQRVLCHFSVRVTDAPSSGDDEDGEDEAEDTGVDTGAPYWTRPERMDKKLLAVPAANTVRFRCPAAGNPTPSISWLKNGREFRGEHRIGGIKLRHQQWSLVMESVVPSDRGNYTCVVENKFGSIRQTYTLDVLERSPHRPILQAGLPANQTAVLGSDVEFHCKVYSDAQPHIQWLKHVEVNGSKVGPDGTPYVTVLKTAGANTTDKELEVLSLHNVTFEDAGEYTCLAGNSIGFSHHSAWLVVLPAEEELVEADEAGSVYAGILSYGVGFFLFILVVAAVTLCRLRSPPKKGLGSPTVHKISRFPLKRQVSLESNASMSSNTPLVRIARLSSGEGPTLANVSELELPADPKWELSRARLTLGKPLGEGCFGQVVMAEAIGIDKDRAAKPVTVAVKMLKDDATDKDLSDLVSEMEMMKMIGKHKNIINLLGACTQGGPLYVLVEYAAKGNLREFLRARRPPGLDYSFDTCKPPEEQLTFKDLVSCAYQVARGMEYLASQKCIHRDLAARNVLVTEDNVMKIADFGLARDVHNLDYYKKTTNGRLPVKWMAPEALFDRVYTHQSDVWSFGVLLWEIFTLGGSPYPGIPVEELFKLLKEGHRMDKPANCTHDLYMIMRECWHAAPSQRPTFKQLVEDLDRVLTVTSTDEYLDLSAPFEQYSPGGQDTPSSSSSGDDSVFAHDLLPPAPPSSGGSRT
For assay [9] the target is unchanged. The following applies: at 1 µM.
Assay [10] deals with Fibroblast growth factor receptor 4 (Homo sapiens) (UniProt P22455). The following applies: at 0.1 µM.
Sequence of Fibroblast growth factor receptor 4 (Homo sapiens) (P22455 22-802 limits assumed): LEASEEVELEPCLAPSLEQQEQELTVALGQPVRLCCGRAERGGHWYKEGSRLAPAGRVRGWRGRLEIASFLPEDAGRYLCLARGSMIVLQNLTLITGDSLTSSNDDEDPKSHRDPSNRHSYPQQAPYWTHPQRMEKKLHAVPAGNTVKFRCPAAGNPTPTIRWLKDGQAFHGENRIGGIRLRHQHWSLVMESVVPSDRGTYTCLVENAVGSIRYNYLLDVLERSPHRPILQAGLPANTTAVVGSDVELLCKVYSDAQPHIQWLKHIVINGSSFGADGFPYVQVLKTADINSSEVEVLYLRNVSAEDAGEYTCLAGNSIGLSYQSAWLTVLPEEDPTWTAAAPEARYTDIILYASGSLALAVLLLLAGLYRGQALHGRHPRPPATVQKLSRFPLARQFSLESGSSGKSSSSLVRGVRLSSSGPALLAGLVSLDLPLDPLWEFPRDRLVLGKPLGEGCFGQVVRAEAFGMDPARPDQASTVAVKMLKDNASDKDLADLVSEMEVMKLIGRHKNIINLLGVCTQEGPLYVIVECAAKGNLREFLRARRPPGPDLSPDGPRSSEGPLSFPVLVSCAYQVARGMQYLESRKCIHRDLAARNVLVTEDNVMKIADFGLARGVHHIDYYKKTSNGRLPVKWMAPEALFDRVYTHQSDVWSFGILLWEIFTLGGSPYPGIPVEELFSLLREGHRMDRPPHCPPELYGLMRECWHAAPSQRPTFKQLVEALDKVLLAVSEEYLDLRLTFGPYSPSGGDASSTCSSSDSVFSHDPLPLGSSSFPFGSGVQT
Assay [11] has the same target. Particulars: at 1 µM.
Assay [12] has as its target Tyrosine-protein kinase Fgr (Homo sapiens) (UniProt P09769). The following applies: at 0.1 µM.
Assay [13] shares this target. Particulars: at 1 µM.
In assay [14] the target is Vascular endothelial growth factor receptor 1 (Homo sapiens) (UniProt P17948). Particulars: at 0.1 µM.
Sequence of Vascular endothelial growth factor receptor 1 (Homo sapiens) (P17948 whole entry): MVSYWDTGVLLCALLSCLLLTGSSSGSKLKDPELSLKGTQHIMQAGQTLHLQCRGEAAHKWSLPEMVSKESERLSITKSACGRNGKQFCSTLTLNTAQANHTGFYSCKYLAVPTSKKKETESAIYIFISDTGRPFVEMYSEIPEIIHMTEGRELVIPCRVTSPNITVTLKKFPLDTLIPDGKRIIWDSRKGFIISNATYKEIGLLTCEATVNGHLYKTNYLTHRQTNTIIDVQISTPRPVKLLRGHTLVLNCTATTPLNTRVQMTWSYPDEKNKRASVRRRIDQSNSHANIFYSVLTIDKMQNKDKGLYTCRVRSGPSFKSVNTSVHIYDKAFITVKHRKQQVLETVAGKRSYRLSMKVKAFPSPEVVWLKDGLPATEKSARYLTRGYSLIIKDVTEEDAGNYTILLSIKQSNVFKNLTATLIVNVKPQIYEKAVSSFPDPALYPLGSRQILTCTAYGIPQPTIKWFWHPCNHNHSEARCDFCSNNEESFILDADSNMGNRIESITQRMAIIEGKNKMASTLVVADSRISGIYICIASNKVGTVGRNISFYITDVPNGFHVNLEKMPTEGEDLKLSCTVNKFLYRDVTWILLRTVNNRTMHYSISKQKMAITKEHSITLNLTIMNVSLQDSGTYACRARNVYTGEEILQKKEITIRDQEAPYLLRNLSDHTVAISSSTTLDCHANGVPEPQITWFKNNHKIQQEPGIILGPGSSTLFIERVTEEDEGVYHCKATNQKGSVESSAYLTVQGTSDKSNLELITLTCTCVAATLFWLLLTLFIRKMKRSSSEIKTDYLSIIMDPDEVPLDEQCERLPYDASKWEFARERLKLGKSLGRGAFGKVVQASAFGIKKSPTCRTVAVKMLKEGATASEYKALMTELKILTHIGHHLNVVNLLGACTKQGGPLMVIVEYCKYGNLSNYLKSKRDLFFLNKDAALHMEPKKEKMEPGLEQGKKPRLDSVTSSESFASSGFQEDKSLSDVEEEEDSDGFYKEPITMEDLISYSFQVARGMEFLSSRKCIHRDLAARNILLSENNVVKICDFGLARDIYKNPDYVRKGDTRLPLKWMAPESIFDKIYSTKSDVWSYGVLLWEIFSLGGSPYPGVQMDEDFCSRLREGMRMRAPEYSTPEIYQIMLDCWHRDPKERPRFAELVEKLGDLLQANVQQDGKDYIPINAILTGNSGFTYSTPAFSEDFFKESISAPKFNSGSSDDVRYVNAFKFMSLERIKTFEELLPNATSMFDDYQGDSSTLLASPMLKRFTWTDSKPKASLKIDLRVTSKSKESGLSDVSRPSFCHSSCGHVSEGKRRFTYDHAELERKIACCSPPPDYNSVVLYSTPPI
The target is the same in assay [15]. Particulars: at 1 µM.
Assay [16] addresses Receptor-type tyrosine-protein kinase FLT3 (Homo sapiens) (UniProt P36888). Particulars: at 0.1 µM.
Assay [17] has the same target. The following applies: at 1 µM.
Assay [18] concerns T1, Receptor-type tyrosine-protein kinase FLT3 (Homo sapiens), P36888 [D835Y].
T1 sequence (whole entry): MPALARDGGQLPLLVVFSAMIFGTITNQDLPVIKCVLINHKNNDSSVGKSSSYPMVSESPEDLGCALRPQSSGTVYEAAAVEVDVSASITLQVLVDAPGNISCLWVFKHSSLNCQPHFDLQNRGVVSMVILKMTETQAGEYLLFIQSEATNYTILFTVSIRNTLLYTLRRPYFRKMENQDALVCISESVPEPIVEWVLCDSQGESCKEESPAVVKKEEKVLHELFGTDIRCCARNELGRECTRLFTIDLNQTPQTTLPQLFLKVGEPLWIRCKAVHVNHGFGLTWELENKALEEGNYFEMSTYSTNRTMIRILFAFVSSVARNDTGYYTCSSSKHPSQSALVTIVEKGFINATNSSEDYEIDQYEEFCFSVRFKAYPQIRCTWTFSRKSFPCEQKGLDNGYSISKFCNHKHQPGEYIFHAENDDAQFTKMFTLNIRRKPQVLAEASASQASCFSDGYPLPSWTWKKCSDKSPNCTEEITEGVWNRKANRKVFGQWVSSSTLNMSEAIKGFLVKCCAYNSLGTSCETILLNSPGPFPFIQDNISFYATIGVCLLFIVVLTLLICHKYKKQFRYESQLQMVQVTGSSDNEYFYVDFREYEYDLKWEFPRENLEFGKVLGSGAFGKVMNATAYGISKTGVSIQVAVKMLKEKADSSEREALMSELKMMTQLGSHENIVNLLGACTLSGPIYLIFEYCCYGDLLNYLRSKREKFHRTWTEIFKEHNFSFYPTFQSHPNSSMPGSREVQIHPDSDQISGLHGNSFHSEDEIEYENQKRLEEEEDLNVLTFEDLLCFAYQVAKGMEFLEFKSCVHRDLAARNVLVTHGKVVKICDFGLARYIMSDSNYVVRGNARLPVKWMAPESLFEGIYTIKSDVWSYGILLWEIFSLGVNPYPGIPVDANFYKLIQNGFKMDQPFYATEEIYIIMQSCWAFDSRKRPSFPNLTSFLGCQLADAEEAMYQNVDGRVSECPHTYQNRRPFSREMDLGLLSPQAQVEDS
The following applies: at 0.1 µM.

For assay [19], the target named is Non-receptor tyrosine-protein kinase TYK2 (Homo sapiens) (UniProt P29597). The following applies: at 1 µM.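 Also: values are mean percent inhibition of TYK2 kinase.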
For assay [20], the target named is T2, Tyrosine-protein kinase receptor TYRO3 (Homo sapiens) (UniProt Q06418).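 Also: reported percentages are averaged inhibition values of TYRO3 kinase activity.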
T2 sequence (whole entry): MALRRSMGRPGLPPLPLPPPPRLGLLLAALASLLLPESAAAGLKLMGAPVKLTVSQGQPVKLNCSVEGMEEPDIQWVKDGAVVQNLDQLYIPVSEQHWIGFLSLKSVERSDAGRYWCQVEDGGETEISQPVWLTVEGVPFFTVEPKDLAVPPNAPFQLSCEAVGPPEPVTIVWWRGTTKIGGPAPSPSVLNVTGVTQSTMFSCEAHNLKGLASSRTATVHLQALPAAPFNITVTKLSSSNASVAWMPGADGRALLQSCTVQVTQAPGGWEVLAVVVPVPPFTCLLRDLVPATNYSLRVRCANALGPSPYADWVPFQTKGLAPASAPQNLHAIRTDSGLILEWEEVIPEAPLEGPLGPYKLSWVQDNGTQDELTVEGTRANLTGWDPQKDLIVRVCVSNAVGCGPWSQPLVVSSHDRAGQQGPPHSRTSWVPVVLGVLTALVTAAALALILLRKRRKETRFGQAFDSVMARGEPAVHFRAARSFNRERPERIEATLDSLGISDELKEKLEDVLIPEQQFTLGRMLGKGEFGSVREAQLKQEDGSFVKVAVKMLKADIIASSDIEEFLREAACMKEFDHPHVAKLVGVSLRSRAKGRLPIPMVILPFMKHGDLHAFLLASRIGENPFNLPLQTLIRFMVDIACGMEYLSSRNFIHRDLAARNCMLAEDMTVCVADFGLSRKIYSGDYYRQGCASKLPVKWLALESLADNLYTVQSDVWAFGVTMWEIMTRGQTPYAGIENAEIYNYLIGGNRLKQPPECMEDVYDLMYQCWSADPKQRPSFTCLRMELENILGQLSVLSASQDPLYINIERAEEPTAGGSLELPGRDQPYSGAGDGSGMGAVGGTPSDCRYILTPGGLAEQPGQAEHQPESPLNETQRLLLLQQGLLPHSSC
The following applies: at 0.1 µM.

Sequence of Tyrosine-protein kinase Fgr (Homo sapiens) (P09769 2-529 limits assumed): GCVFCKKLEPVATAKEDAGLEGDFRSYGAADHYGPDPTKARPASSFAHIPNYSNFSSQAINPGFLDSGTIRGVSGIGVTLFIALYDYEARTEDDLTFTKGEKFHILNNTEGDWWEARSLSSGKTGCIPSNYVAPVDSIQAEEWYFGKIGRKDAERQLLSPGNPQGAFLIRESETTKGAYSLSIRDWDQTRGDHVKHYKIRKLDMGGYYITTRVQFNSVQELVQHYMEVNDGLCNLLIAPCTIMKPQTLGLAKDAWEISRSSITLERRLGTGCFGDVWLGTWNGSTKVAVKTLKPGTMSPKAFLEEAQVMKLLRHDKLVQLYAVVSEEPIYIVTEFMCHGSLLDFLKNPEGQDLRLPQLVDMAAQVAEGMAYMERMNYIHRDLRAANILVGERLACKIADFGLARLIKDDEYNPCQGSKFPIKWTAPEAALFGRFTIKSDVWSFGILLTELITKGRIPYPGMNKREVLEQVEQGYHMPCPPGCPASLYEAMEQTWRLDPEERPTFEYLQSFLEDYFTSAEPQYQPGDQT
Sequence of Tyrosine-protein kinase Fer (Homo sapiens) (P16591 whole entry, looked up): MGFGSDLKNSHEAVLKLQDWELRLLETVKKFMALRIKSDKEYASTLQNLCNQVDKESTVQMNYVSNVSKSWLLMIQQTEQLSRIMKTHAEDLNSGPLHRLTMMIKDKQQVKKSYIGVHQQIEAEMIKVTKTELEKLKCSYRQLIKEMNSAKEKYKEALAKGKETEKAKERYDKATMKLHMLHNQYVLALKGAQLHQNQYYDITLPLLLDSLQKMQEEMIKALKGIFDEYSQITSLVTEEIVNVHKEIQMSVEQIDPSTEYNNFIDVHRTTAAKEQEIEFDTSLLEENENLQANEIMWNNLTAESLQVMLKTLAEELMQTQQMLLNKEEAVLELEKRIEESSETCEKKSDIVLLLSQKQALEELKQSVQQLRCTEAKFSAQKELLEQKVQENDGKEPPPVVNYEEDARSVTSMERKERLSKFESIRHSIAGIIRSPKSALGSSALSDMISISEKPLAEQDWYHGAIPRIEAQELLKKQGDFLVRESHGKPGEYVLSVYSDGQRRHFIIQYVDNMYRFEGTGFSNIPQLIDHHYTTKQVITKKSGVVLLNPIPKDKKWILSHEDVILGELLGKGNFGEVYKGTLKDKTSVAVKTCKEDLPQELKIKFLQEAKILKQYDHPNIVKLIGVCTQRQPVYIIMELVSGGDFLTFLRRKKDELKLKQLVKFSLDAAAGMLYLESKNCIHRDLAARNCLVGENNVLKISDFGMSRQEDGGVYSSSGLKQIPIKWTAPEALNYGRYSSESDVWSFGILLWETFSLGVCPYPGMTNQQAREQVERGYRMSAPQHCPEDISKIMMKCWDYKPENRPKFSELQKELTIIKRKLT
Sequence of Fibroblast growth factor receptor 1 (Homo sapiens) (P11362 22-822 limits assumed): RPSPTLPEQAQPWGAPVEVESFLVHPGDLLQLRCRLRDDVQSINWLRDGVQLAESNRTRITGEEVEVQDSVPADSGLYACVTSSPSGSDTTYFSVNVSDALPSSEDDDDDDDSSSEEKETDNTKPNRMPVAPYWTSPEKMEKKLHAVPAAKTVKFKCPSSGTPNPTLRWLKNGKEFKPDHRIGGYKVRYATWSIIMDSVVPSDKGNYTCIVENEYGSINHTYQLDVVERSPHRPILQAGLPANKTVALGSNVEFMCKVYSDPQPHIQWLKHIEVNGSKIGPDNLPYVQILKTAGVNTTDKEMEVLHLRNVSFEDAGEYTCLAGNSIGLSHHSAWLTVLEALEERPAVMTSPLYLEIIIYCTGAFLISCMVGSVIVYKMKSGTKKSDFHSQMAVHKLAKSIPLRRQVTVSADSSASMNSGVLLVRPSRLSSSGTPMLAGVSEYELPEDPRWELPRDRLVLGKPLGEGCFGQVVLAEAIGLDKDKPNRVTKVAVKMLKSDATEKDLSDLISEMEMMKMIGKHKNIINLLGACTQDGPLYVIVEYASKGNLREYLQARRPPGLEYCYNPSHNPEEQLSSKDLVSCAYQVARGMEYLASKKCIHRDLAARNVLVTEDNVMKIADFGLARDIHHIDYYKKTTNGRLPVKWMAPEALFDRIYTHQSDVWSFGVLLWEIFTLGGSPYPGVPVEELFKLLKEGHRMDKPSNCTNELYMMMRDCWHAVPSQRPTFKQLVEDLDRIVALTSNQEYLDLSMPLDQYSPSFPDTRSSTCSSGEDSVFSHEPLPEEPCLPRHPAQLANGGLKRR

The inhibition is the drop in the measured response relative to a control, in per cent. `NS(=O)(=O)c1cccc(Nc2cc(-c3ccc(F)cc3)n[nH]2)c1`: the inhibition in assay [1] was 6.71%; in [2] it was 2.34%; in [3], 2.7%; in assay [4], 0.46%; in [5] it was 3.62%; in assay [6], 0.78%. In addition, the inhibition in assay [7] came to 9.22%; in [8], 8.19%; in assay [9], 8.88%; in [10] it was 0.98%; in assay [11], 2.4%; in assay [12], 6.05%. For the same molecule, the inhibition in [13] is 14.4%; in assay [14], 2.62%; in [15], 15.9%; in assay [16], 16.3%; in assay [17], 67.1%; in assay [18], -2.62%. In addition, the inhibition in assay [19] is -1.33%; in assay [20], 4.42%.
On to `Cc1ccc2c(c1)/C(=N/Nc1ccc(S(N)(=O)=O)cc1)C(=O)N2`, for which the inhibition in [1] was 0.29%; in [2], -0.01%; in assay [3], 0.85%; in [4], 0.1%; in assay [5] it was 4.71%; in assay [6], 2.39%. Also, the inhibition is 27.2% in [7]; 4.04% in assay [8]; 26.5% in assay [9]; -1.85% in assay [10]; -0.45% in [11]; -0.72% in assay [12]. Besides, the inhibition in [13] is 9.99%; in [14] it was 0.83%; in assay [15], 7.86%; in assay [16], 13.6%; in assay [17] it was 61.7%; in [18], -0.36%. In addition, the inhibition in [19] was 1.67%; in [20], -0.02%.
In the case of `O=S(=O)(CCOCc1ccc(-c2ccc3ncnc(Nc4ccc(OCc5cccc(F)c5)c(Cl)c4)c3c2)o1)c1ccccc1`, the inhibition is -0.81% in [1]; 0.82% in assay [2]; 1.19% in assay [3]; 1.05% in assay [4]; 5.27% in assay [5]; -0.62% in [6]. Further, the inhibition in assay [7] is 3.75%; in assay [8] it was 0.41%; in [9] it was 6.24%; in assay [10], 1.07%; in [11], 0.08%; in [12], -0.06%. For the same molecule, the inhibition in [13] was 2.31%; in assay [14], -2.31%; in [15] it was 0.57%; in [16] it was 4.16%; in assay [17], 2.25%; in [18], -3.61%. Further, the inhibition in assay [19] is -0.44%; in assay [20] it was -0.84%.
Consider `Cc1ccc2c(-c3ccnc(Nc4cccc(C(F)(F)F)c4)n3)c(-c3ccccc3)nn2n1`, for which the inhibition in assay [1] was determined as 43.3%; in [2], 3.67%; in [3], 5.17%; in [4], 5.59%; in [5], 8.78%; in [6], 6.45%. Moreover, the inhibition in [7] stood at 9.52%; in assay [8] it was 7.84%; in [9] it was 6.97%; in [10], 2.15%; in assay [11], 0.17%; in assay [12] it was 36.8%. Besides, the inhibition in assay [13] was 71%; in assay [14], 2.37%; in assay [15] it was 21.2%; in assay [16] it was 1.89%; in assay [17], 10.2%; in assay [18], 3.67%. For the same molecule, the inhibition in assay [19] is -1.51%; in assay [20], 2.7%.
Consider `CCn1c(-c2nonc2N)nc2c(C#CC(C)(C)O)nc(OCCNC)cc21`, for which the inhibition in assay [1] worked out at 1.17%; in assay [2], 4.11%; in [3] it was 4.46%; in assay [4] it was 6.92%; in assay [5] it was 5.9%; in [6], 5.4%. Also, the inhibition in assay [7] was 6.92%; in assay [8], 7.79%; in assay [9] it was 3.95%; in assay [10], 4.43%; in [11], 1.88%; in [12], 0.15%. Further, the inhibition in assay [13] was 3.62%; in assay [14], 1.71%; in assay [15] it was 10.2%; in [16] it was 1.46%; in [17], 4.57%; in assay [18] it was -1.99%. The inhibition in [19] is -2.59%; in [20] it was 2.56%.
`Cc1ccc(C(=O)NC2CC2)cc1-c1ccc2[nH]ncc2c1`: the inhibition in assay [1] is 0.05%; in assay [2] it was -3.18%; in assay [3] it was -3.34%; in assay [4] it was -0.69%; in [5], -5.16%; in [6] it was -3.95%. The inhibition in [7] is -3.78%; in assay [8], -5.18%; in [9] it was 0.28%; in [10] it was 1.43%; in assay [11], 0.32%; in assay [12] it was -1.47%. Besides, the inhibition in assay [13] is 1.41%; in assay [14], -2.04%; in assay [15], -1.81%; in assay [16] it was -3.48%; in assay [17], 0.84%; in [18] it was -3.02%. For the same molecule, the inhibition is 2.43% in assay [19] and -1.74% in [20].
Consider `CCn1c(-c2nonc2N)nc2ccc(F)cc21`, for which the inhibition in [1] is 7.92%; in assay [2] it was 2.98%; in [3], 2.83%; in assay [4], 3.73%; in [5] it was 10.2%; in assay [6], 5.98%. Also, the inhibition in assay [7] is 4.55%; in assay [8], 7.35%; in assay [9] it was 5.83%; in assay [10], 2.81%; in assay [11], 2.77%; in assay [12] it was 4.5%. Also, the inhibition in assay [13] is 1.73%; in assay [14], 3.79%; in assay [15], 2.76%; in [16], 2.66%; in assay [17] it was 2.44%; in assay [18], -1.29%. Besides, the figures for the inhibition in assay [19] and in [20] were -4.18% and 3.03%, respectively.
